Values joined by “and” are separate entries in the source; they are usually repeats but may differ in a detail not shown here. Identical values can stand only once. Inconclusive results are not listed. A number with no mark means an inactive call. Active and inactive are the calls of the source. The call rests on the fitted dose curve; in most records, active means well fitted inhibition curve with a large enough effect in the repeat runs; inconclusive means weak or mixed curves; inactive means flat fitted curve, though single readings scatter.
Biological target: Voltage-gated inwardly rectifying potassium channel KCNH2 (Homo sapiens) (UniProt Q12809)
Sequence (Q12809 whole entry, looked up): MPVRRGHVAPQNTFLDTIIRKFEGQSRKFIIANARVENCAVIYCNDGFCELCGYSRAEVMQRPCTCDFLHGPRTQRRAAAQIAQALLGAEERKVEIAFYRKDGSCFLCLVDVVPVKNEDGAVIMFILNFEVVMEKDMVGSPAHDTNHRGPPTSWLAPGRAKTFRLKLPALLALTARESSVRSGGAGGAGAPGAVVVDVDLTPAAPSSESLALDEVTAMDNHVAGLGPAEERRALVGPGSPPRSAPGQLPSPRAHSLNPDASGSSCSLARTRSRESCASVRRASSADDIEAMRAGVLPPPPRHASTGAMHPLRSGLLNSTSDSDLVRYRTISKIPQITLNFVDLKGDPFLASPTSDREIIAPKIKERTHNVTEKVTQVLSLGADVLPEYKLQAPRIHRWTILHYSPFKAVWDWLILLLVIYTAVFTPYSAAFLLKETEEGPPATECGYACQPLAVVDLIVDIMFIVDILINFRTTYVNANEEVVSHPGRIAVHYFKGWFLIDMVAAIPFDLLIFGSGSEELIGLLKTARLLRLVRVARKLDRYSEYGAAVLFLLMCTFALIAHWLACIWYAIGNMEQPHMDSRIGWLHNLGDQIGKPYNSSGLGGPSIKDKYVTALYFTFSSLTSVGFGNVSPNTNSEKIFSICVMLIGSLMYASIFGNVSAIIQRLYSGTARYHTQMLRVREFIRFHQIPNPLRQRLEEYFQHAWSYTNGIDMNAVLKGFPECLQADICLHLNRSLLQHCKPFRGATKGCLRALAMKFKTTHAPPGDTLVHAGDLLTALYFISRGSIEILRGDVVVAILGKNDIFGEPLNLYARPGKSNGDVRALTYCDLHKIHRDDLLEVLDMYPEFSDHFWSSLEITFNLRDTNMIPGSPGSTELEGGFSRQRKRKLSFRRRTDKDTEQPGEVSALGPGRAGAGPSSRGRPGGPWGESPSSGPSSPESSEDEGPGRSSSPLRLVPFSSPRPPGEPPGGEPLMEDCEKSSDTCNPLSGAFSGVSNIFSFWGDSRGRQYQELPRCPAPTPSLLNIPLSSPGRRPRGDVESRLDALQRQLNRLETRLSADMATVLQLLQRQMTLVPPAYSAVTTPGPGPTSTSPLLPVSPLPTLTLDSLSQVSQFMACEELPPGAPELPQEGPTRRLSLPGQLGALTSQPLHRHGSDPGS
Experiment: Human Ether-a-go-go-Related Gene (hERG) channel small molecule antagonists: fluorescence cell-based qHTS assay (AID 1671200); further: nearly all actives have a fitted effect of over 50% in size
Details: hERG-U2OS cells, FluxOR thallium flux fluorescence; series mostly up to 76.8 µM; activity change, negative = inhibition: at the top concentration
Method in brief: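 U2OS cells expressing the channel were plated at 1000 cells/well, incubated overnight at 37 C, then loaded with FluxOR II thallium-sensitive dye for 1 h at room temperature in the dark, with a further 10 min at room temperature before stimulation.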
On the % scale 0 is the no-effect control and ±100 the full control effect; potency means the concentration at half of the fitted maximal effect.

SMILES | activity change, negative = inhibition | Potency
O=[N+]([O-])c1ccc(O)cc1C(F)(F)F | 2.32% | –
O=C(Nc1ccc2c(O)c(N=Nc3ccc(N=Nc4ccc(S(=O)(=O)O)cc4)cc3)c(S(=O)(=O)O)cc2c1)c1ccccc1 | -9.71% | –
O=C1CCc2cc(OCCCCc3nnnn3C3CCCCC3)ccc2N1 | -18.3% [at 35.3 µM] | –
CCOC(=O)Cn1cccc1-c1nc(-c2ccc(OC)cc2)c(-c2ccc(OC)cc2)s1 | -6.79% [at 35.3 µM] | –
O=C1CCCCCCCCCCCCCCCO1 | -18.5% | –
Clc1ccnc(Cl)n1 | -1.86% | –
Cc1cc(-c2ccc(N=Nc3cc(S(=O)(=O)O)c4ccccc4c3N)c(C)c2)ccc1N=Nc1cc(S(=O)(=O)O)c2ccccc2c1N | – | 19.6 µM (active)
COC(=O)C1=C(C)NC(C)=C(C(=O)OCCN2CCN(C(c3ccccc3)c3ccccc3)CC2)C1c1cccc([N+](=O)[O-])c1 (stereo not given) | – | 5.35 µM (active)
OC/C=C/CO | 7.49% | –
COc1ccc2cc1Oc1ccc(cc1)C[C@H]1c3c(cc4c(c3Oc3cc5c(cc3OC)CCN(C)[C@@H]5C2)OCO4)CCN1C | – | 9.52 µM (active)
CCC(CC)(CC(=O)Nc1cccc(/C=C/c2nc(C3CCC3)cs2)c1)C(=O)O | 1.27% [at 35.3 µM] | –
CCCc1ccc(OCC(=O)N2CCN(C(=O)COc3ccc(CCC)cc3OC)CC2)c(OC)c1 | – | 1.34 µM (active)
CCCCCCCCCCCCCC[N+](C)(C)Cc1ccccc1 | – | 993 nM (active) and 1.69 µM (active) and 1000 µM (active)
Nc1cc(Cl)c(O)c(Cl)c1 | -5.86% | –
C#C[C@]1(OC(C)=O)CC[C@H]2[C@@H]3CCC4=C[C@@H](OC(C)=O)CC[C@@H]4[C@H]3CC[C@@]21C | -26.1% [at 35.3 µM] | –
